Unmarked numbers belong to inactive results. No rule for the calls is given here.

The target of this assay is Pantothenate synthetase (Mycobacterium tuberculosis (strain ATCC 25618 / H37Rv)) (UniProt P9WIL5). Put plainly: Recombinant Mtb pantothenate synthetase (PanC) inhibitors, coupled enzyme, confirmatory (AID 375).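 Also: 0% = full reaction with vehicle and 100% = no enzyme background.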 The settings on record: coupled enzyme assay; at 10 µM, hits give high values.
Sequence of Pantothenate synthetase (Mycobacterium tuberculosis (strain ATCC 25618 / H37Rv)) (P9WIL5 whole entry, looked up): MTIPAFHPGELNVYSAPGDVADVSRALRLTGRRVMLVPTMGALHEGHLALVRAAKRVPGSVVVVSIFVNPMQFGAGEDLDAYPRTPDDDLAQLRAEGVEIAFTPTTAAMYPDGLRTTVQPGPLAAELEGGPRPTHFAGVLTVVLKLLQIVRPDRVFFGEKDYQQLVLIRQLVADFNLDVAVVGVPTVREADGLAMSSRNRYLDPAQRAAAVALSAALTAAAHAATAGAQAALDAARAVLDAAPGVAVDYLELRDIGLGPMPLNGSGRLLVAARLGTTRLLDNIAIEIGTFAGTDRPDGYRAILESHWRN
As for `COc1ccc(CN(CC(=O)NCC2CCCO2)C(=O)CCC(=O)Nc2cc(C)on2)cc1` (centres undefined), the inhibition is 0%. For `COc1ccc(OC)c(S(=O)(=O)Nc2ccccc2C(=O)O)c1`, the inhibition was 6%. In the case of `Cc1nc2scc(-c3cccs3)c2c(=O)n1-n1cccc1`, the inhibition is 4%. Then `O=C(NCCO)c1cccc2c1C(=O)c1ccccc1-2`, with 11%; and `Cn1c(SCC(=O)Nc2cccc3ccccc23)nc(O)cc1=O`, with 0%; and `N#CCCn1cnc2ccccc21`, with 0%. Then `COC(=O)c1cccc(S(=O)(=O)N2CCC(C)CC2)c1`, with 3%; and `CC(C)[C@H](NC(=O)NC1CCCC1)C(=O)O`, with 0%. Then `C=C(C)COc1ccc(-c2n[nH]c(C)c2-c2ccccc2)c(O)c1`, with 0%. Take `Cc1cccc(CCNC(=O)CCc2nc(-c3ccccc3F)no2)c1`: the inhibition was 0%. Take `NC(N)=NC(N)=NCCc1ccccc1`: the inhibition was 4%.

For the compound `CCOc1ccc(-n2cc(C(=O)N3CCN(C)CC3)c3cc(OC)c(OC)cc3c2=O)cc1`, the inhibition is 0%. With `O=C(c1cn(-c2ccccc2)nc1-c1cccs1)N1CCN(c2ccccn2)CC1`, the inhibition was 2%. In the case of `COc1cccc(Oc2cnc(N)nc2-c2ccc(OC)cc2O)c1`, the inhibition was 2%. To `O=C(CSc1nc(-c2ccco2)cc(C(F)(F)F)n1)N1CCCc2ccccc21` belongs 5%; to `N#Cc1c(N)n(CCNC(=O)c2cccs2)c2nc3ccccc3nc12`, 9%.

With `COc1ccc(NC(=O)CN2CCCCC2)cc1`, the inhibition is 0%. To `COc1ccc(C2CNC(=O)C2)cc1OC1CCCC1` (centres undefined) belongs 1%; to `Cn1c(=O)oc2cc(S(=O)(=O)NC3CCN(Cc4ccccc4)CC3)ccc21`, 0%; to `O=C(C1CCN(c2nnc(-n3cccc3)s2)CC1)N1CCN(Cc2ccc3c(c2)OCO3)CC1`, 10%. To `O=C(O)C1CCCN1c1ncnc2c1oc1ccccc12` (centres undefined) belongs 0%; to `CCC1Oc2ccc(C)cc2N(CC(=O)NCCCN2CCCCC2CC)C1=O` (centres undefined), 4%; to `CCOc1ccc(-c2c(C#N)c(N)nc3c2c(=O)n(C)c(=O)n3C)cc1OC`, 6%. To `CC(C)c1nccn1S(=O)(=O)c1cc(Cl)ccc1Cl` belongs 0%; to `Cn1cccc1Cc1nnc(SCC(=O)Nc2ccccc2F)n1-c1ccc(F)cc1`, 0%; to `CC(C)(C)Cc1nc(-c2ccccn2)no1`, 0%. As to `CC(Oc1ccc(Cl)cc1Cl)C(=O)Nc1ncccn1` (centres undefined), the inhibition is 0%. To `Cc1c2c(nc3nc4ccccc4n13)CC(C)(C)CC2=O` belongs 8%. With `Cc1cc(NC(=O)CCOc2ccccc2)no1`, the inhibition was 0%. To `CCCNC(=O)c1ccccc1C(=O)NCCC` belongs 0%. Then `COc1ccc(-c2cc(C(F)F)n3ncc(C(=O)NCC4CCCO4)c3n2)cc1` (centres undefined), with 4%; and `Cc1ccc(OCc2nnc(SCC(=O)Nc3ccc4c(c3)OCO4)n2C)cc1`, with 0%; and `Cc1cc(C)c2nc(C(F)(F)F)nc(NCCCN3CCCC3=O)c2c1`, with 0%. For `CN(CC(=O)N1CCN(C2CCCCC2)CC1)S(=O)(=O)c1cccc2nsnc12`, the inhibition is 8%. Then `CCC(=O)Nc1cc(C(=O)NCC2CCCN2CC)c(OC)cc1N(C)C` (centres undefined), with 0%; and `CCC(C)c1ccc(NC(=O)c2cccnc2)cc1` (centres undefined), with 9%. In the case of `Cc1nc(/N=C\N(C)C)sc1C(=O)Nc1ccccc1`, the inhibition was 0%. To `COc1ccc(NC(=O)CSc2nnc(Cc3cccn3C)n2-c2ccc(F)cc2)cc1` belongs 0%; to `COc1cc(C)c(N)cc1C(C)C`, 2%.

The values are drawn from PubChem BioAssay.
